From PubChem BioAssay AID1159580 (chemical genetic matrix, 2015)
Among all 5,500 compounds or so, about 2,000 (36%) were called active. About 18% were inconclusive and are not listed. Rule as the data show it: active = normalized growth mostly below about 0.91 (no sharp cut-off); inconclusive = no clear call, values can overlap the other calls; inactive = mostly above about 0.92. This is one part of the list.

Assay: chemical genetic growth profiling, strain panel (AID 1159580);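 also: tested at 20 µM; growth read once vehicle control cultures reached saturation at 30 °C; 1 = growth at the plate median or of vehicle wells; lower values mean less growth of the strain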
Details: growth OD

Measured: normalized growth

CC(=O)O[C@H]1C[C@H](O[C@H]2[C@@H](O)C[C@H](O[C@H]3[C@@H](O)C[C@H](O[C@H]4CC[C@@]5(C)C(CCC6C5C[C@@H](O)[C@]5(C)[C@@H](C7=CC(=O)OC7)CC[C@]65O)C4)O[C@@H]3C)O[C@@H]2C)O[C@H](C)[C@H]1O[C@@H]1O[C@H](CO)[C@@H](O)[C@H](O)[C@H]1O (stereo not given in full)
inactive: S. cerevisiae deletion strains, locus YJR075W, strain HOC1, stronger effect = lower value 1.02 | S. cerevisiae deletion strains, locus YKL009W, strain mrt4, stronger effect = lower value 1 | S. cerevisiae deletion strains, locus YKL068W, stronger effect = lower value 1 | S. cerevisiae deletion strains, locus YKL085W, strain MDH1 (second series), stronger effect = lower value 1 | S. cerevisiae deletion strains, locus YKL085W, strain MDH1, stronger effect = lower value 1 | S. cerevisiae deletion strains, locus YKL160W, strain elf1, stronger effect = lower value 1.01 | S. cerevisiae deletion strains, locus YKL190W, strain CNB1, stronger effect = lower value 1.01 | S. cerevisiae deletion strains, locus YKR001C, strain vps1, stronger effect = lower value 1.01 | S. cerevisiae deletion strains, locus YKR026C, strain gcn3, stronger effect = lower value 0.982 | S. cerevisiae deletion strains, locus YKR091W, strain srl3, stronger effect = lower value 1 | S. cerevisiae deletion strains, locus YLL001W, strain dnm1, stronger effect = lower value 1 | S. cerevisiae deletion strains, locus YLL026W, stronger effect = lower value 0.999 | S. cerevisiae deletion strains, locus YLL041C, strain sdh2, stronger effect = lower value 1 | S. cerevisiae deletion strains, locus YLR027C, strain aat2, stronger effect = lower value 1 | S. cerevisiae deletion strains, locus YLR039C, strain RIC1, stronger effect = lower value 1.05 | S. cerevisiae deletion strains, locus YLR058C, strain SHM2, stronger effect = lower value 1.02 | S. cerevisiae deletion strains, locus YLR102C, strain apc9, stronger effect = lower value 0.978 | S. cerevisiae deletion strains, locus YLR113W, strain HOG1, stronger effect = lower value 0.977 | S. cerevisiae deletion strains, locus YLR221C, strain rsa3, stronger effect = lower value 1 | S. cerevisiae deletion strains, locus YLR258W, strain gsy2, stronger effect = lower value 0.994 | S. cerevisiae deletion strains, locus YLR262C, strain YPT6 (second series), stronger effect = lower value 0.999 | S. cerevisiae deletion strains, locus YLR262C, strain YPT6, stronger effect = lower value 1.04 | S. cerevisiae deletion strains, locus YLR268W, strain sec22, stronger effect = lower value 1 | S. cerevisiae deletion strains, locus YLR320W, strain mms22, stronger effect = lower value 0.999 | S. cerevisiae deletion strains, locus YLR330W, strain CHS5, stronger effect = lower value 1.01 | S. cerevisiae deletion strains, locus YLR342W, strain FKS1 (second series), stronger effect = lower value 1.02 | S. cerevisiae deletion strains, locus YLR342W, strain FKS1, stronger effect = lower value 1 | S. cerevisiae deletion strains, locus YLR357W, strain rsc2, stronger effect = lower value 0.993 | S. cerevisiae deletion strains, locus YLR370C, strain arc18, stronger effect = lower value 0.994 | S. cerevisiae deletion strains, locus YLR371W, strain rom2, stronger effect = lower value 0.975 | S. cerevisiae deletion strains, locus YLR384C, strain iki3, stronger effect = lower value 0.988 | S. cerevisiae deletion strains, locus YLR418C, strain cdc73, stronger effect = lower value 1.05 | S. cerevisiae deletion strains, locus YML016C, strain PPZ1, stronger effect = lower value 1.01 | S. cerevisiae deletion strains, locus YML032C, strain rad52, stronger effect = lower value 0.991 | S. cerevisiae deletion strains, locus YML120C, strain ndi1, stronger effect = lower value 0.992 | S. cerevisiae deletion strains, locus YML124C, strain tub3, stronger effect = lower value 0.992 | S. cerevisiae deletion strains, locus YMR058W, strain fet3, stronger effect = lower value 1 | S. cerevisiae deletion strains, locus YMR078C, strain ctf18, stronger effect = lower value 0.984 | S. cerevisiae deletion strains, locus YMR125W, strain sto1, stronger effect = lower value 0.979 | S. cerevisiae deletion strains, locus YMR129W, stronger effect = lower value 0.991 | S. cerevisiae deletion strains, locus YMR205C, strain PFK2, stronger effect = lower value 0.974 | S. cerevisiae deletion strains, locus YMR223W, strain ubp8, stronger effect = lower value 0.997 | S. cerevisiae deletion strains, locus YMR231W, strain pep5, stronger effect = lower value 0.989 | S. cerevisiae deletion strains, locus YMR263W, strain SAP30, stronger effect = lower value 1.01 | S. cerevisiae deletion strains, locus YMR307W, strain GAS1, stronger effect = lower value 1.07 | S. cerevisiae deletion strains, locus YNL067W, strain RPL9B, stronger effect = lower value 1 | S. cerevisiae deletion strains, locus YNL071W, strain lat1, stronger effect = lower value 0.999 | S. cerevisiae deletion strains, locus YNL183C, strain NPR1, stronger effect = lower value 0.922 | S. cerevisiae deletion strains, locus YNL209W, strain ssb2, stronger effect = lower value 0.999 | S. cerevisiae deletion strains, locus YNL233W, strain BNI4, stronger effect = lower value 1.01 | S. cerevisiae deletion strains, locus YNL248C, strain rpa49, stronger effect = lower value 0.998 | S. cerevisiae deletion strains, locus YNL250W, strain rad50, stronger effect = lower value 1.01 | S. cerevisiae deletion strains, locus YNL271C, strain bni1, stronger effect = lower value 1.01 | S. cerevisiae deletion strains, locus YNL298W, strain CLA4, stronger effect = lower value 1 | S. cerevisiae deletion strains, locus YNL307C, strain MCK1, stronger effect = lower value 0.991 | S. cerevisiae deletion strains, locus YNL322C, strain KRE1 (second series), stronger effect = lower value 0.993 | S. cerevisiae deletion strains, locus YNL322C, strain KRE1, stronger effect = lower value 1.01 | S. cerevisiae deletion strains, locus YNR049C, strain mso1, stronger effect = lower value 0.992 | S. cerevisiae deletion strains, locus YNR052C, strain pop2, stronger effect = lower value 0.994 | S. cerevisiae deletion strains, locus YOL006C, strain TOP1, stronger effect = lower value 1.03 | S. cerevisiae deletion strains, locus YOL012C, strain htz1 0.846 | S. cerevisiae deletion strains, locus YOL147C, strain pex11, stronger effect = lower value 0.988 | S. cerevisiae deletion strains, locus YOR001W, strain rrp6, stronger effect = lower value 1.01 | S. cerevisiae deletion strains, locus YOR061W, strain CKA2, stronger effect = lower value 1.01 | S. cerevisiae deletion strains, locus YOR069W, strain VPS5, stronger effect = lower value 1.01 | S. cerevisiae deletion strains, locus YOR070C, strain gyp1, stronger effect = lower value 0.999 | S. cerevisiae deletion strains, locus YOR080W, strain dia2, stronger effect = lower value 0.999 | S. cerevisiae deletion strains, locus YOR083W, strain WHI5, stronger effect = lower value 1 | S. cerevisiae deletion strains, locus YOR106W, strain vam3, stronger effect = lower value 1.01 | S. cerevisiae deletion strains, locus YOR136W, strain idh2, stronger effect = lower value 1 | S. cerevisiae deletion strains, locus YOR144C, strain elg1, stronger effect = lower value 1 | S. cerevisiae deletion strains, locus YOR184W, strain ser1, stronger effect = lower value 1.02 | S. cerevisiae deletion strains, locus YOR231W, strain MKK1, stronger effect = lower value 0.983 | S. cerevisiae deletion strains, locus YOR265W, strain rbl2, stronger effect = lower value 1 | S. cerevisiae deletion strains, locus YOR270C, strain vph1, stronger effect = lower value 0.946 | S. cerevisiae deletion strains, locus YOR290C, strain snf2, stronger effect = lower value 1.02 | S. cerevisiae deletion strains, locus YOR316C, strain cot1, stronger effect = lower value 0.982 | S. cerevisiae deletion strains, locus YPL051W, strain arl3, stronger effect = lower value 1 | S. cerevisiae deletion strains, locus YPL055C, strain LGE1, stronger effect = lower value 0.997 | S. cerevisiae deletion strains, locus YPL078C, strain atp4, stronger effect = lower value 1.02 | S. cerevisiae deletion strains, locus YPL106C, strain sse1, stronger effect = lower value 1 | S. cerevisiae deletion strains, locus YPL240C, strain hsp82, stronger effect = lower value 0.999 | S. cerevisiae deletion strains, locus YPL241C, strain CIN2, stronger effect = lower value 1.01 | S. cerevisiae deletion strains, locus YPL256C, strain CLN2, stronger effect = lower value 0.994 | S. cerevisiae deletion strains, locus YPR119W, strain clb2, stronger effect = lower value 0.981 | S. cerevisiae deletion strains, locus YPR141C, strain kar3, stronger effect = lower value 1.01 | S. cerevisiae deletion strains, locus YPR163C, strain tif3, stronger effect = lower value 0.99 | S. cerevisiae deletion strains, locus YPR167C, strain met16, stronger effect = lower value 1.01 | S. cerevisiae deletion strains, strain wtn01, stronger effect = lower value 1.01 | S. cerevisiae strains, strain wild type, stronger effect = lower value 1.01
